# According to PubChem BioAssay (NCATS):
# Where “and” joins values, the source holds several entries; their conditions need not be identical. Identical values can stand only once. Some compounds were tested as several samples or in several runs, with calls that do not always agree. Calls of active or inactive are those of the source. Where a call stands in place of a potency, no number is given. Unless noted, the call rests on the fitted dose curve; in most records, active means well fitted curve in the direction sought with a large enough effect; inconclusive means small, poorly fitted or top-dose-only effect, or another doubt; inactive means no such curve, though single readings can be large; an effect the other way counts as inactive or inconclusive.
# System: not listed separately
# Assay: qHTS for Inhibitors of ATXN expression: Validation of Cytotoxic Assay (AID 588349)
# Conditions: cytotoxicity counter-screen for ATXN expression inhibitors, cell viability; series mostly up to 57.1 µM
# Method in brief: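 Cytotoxicity counter-screen: ATP-based luminescent viability (CellTiter Glo) after 72 hr exposure of HEK293 cells to a compound titration at 37 degrees C.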
row,Structure (SMILES),Potency
1,CCCn1c(=O)c2[nH]c(C3CCCC3)nc2n(CCCOC(=O)c2ccc(S(=O)(=O)F)cc2)c1=O,inactive
2,CC12NC(Cc3ccccc31)c1ccccc12 (stereo not given),inactive
3,CCCN(CCC)C1Cc2cc(OC)c(OC)cc2C1,inactive
4,N[C@@H](Cn1oc(=O)[nH]c1=O)C(=O)O,inactive
5,NCC(CP(=O)(O)O)c1ccc(Cl)cc1 (stereo not given),inactive
6,CCCN(CCC)CCc1ccc(O)c(O)c1,inactive
7,C[N+](C)(C)CC#CCN1CCCC1=O,inactive
8,CCN(CCCl)Cc1ccccc1Br,inactive

# System: not listed separately
# Assay: qHTS for Inhibitors of ATXN expression: Validation (AID 588378); further: nearly all actives have a fitted effect of over 75% in size; further: potency means the concentration at half of the fitted maximal effect
# Conditions: cell-based ATXN2 expression reporter assay, luminescence; series mostly up to 57.1 µM
# Method in brief: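 Validation of ATXN2 expression inhibitors uses a cell-based luciferase fusion reporter in HEK293 cells, with 24 h compound exposure and paired viability (fluorescence) and reporter (luminescence) end-point reads.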
row,Structure (SMILES),Potency
1,CCCn1c(=O)c2[nH]c(C3CCCC3)nc2n(CCCOC(=O)c2ccc(S(=O)(=O)F)cc2)c1=O,inactive
2,CC12NC(Cc3ccccc31)c1ccccc12 (stereo not given),inactive
3,N[C@@H](Cn1oc(=O)[nH]c1=O)C(=O)O,inactive
4,O=[N+]([O-])/C=C/c1ccc2c(c1)OCO2,10 µM (active)
5,CC1(C(=O)O)C2CCC(O2)C1(C)C(=O)O (stereo not given),7.94 µM (active)
6,O=c1c2ccccc2[se]n1-c1ccccc1,inactive
7,NCC(CP(=O)(O)O)c1ccc(Cl)cc1 (stereo not given),inactive
8,CCCN(CCC)CCc1ccc(O)c(O)c1,inactive
9,CN1CC[C@@]2(C)c3cc(OC(=O)Nc4ccccc4)ccc3N(C)[C@@H]12,inactive
10,CN(N=O)c1cc(O)ccc1O,28.2 µM (active)
11,COc1ccc2c(c1)/C(=C/c1cnc[nH]1)C(=O)N2,2.82 µM (active)
12,CCn1cnc2c(Nc3cccc(Cl)c3)nc(N[C@@H]3CCCC[C@@H]3N)nc21,2.51 µM (active)
13,Oc1ccc2c3c1O[C@H]1c4[nH]c5ccccc5c4C[C@@]4(O)C(C2)N(CC2CC2)CCC314 (stereo not given in full),17.8 µM (active)
14,C[N+](C)(C)CC#CCN1CCCC1=O,inactive
15,CCCn1c(C)c(C(=O)c2ccc3ccccc3c2)c2ccccc21,inactive
16,CNc1ccc2oc(C[C@H]3O[C@@]4(CC[C@H]3C)O[C@H]([C@H](C)C(=O)c3ccc[nH]3)[C@H](C)C[C@H]4C)nc2c1C(=O)O,3.16 µM (active)
17,CCN(CCCl)Cc1ccccc1Br,inactive

# Target: DNA dC->dU-editing enzyme APOBEC-3G (Homo sapiens) (UniProt Q9HC16)
# Sequence (Q9HC16 whole entry, looked up): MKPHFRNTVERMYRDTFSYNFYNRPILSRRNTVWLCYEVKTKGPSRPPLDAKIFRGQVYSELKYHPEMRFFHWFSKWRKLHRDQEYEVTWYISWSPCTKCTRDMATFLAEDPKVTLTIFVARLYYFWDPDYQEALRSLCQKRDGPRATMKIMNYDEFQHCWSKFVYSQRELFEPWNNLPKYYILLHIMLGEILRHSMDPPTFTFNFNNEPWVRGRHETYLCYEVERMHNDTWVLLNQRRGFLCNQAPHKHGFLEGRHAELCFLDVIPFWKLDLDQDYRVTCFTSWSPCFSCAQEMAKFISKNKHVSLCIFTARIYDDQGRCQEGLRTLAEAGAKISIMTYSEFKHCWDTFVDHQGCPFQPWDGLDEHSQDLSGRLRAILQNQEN
# Assay: qHTS for inhibitors of Vif-A3G interactions: Validation (AID 588379)
# Conditions: Vif-A3G protein interaction assay; series mostly up to 46.1 µM
# Method in brief: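 Yellow fluorescence (Ex 488, Em 500-530) of Vif-coexpressing HeLa A3G-eYFP cells, scanned by Acumen cytometer, reports blocked A3G degradation. Cells plated at 700/well overnight at 37 deg C before compound addition, then a further overnight compound incubation at 37 deg C.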
row,Structure (SMILES),outcome
1,c1ccc2c(c1)[I+]c1ccccc1-2,inactive
2,CCCN(CCC)C1Cc2cc(OC)c(OC)cc2C1,inactive
3,N[C@@H](Cn1oc(=O)[nH]c1=O)C(=O)O,inactive
4,COc1ccc2c(c1OC)C(=O)OC2C1c2cc3c(cc2CCN1C)OCO3 (stereo not given),inactive
5,O=c1ccc2[nH]cc(C3=CCNCC3)c2[nH]1,inactive
6,C[N+](C)(C)CC#CCN1CCCC1=O,inactive
7,O=C1C=C2C=C[C@@H]3C[C@@]2(O1)[C@H]1CCCCN31,inactive

# Target: Estrogen receptor (Homo sapiens) (UniProt P03372)
# Sequence (P03372 whole entry, looked up): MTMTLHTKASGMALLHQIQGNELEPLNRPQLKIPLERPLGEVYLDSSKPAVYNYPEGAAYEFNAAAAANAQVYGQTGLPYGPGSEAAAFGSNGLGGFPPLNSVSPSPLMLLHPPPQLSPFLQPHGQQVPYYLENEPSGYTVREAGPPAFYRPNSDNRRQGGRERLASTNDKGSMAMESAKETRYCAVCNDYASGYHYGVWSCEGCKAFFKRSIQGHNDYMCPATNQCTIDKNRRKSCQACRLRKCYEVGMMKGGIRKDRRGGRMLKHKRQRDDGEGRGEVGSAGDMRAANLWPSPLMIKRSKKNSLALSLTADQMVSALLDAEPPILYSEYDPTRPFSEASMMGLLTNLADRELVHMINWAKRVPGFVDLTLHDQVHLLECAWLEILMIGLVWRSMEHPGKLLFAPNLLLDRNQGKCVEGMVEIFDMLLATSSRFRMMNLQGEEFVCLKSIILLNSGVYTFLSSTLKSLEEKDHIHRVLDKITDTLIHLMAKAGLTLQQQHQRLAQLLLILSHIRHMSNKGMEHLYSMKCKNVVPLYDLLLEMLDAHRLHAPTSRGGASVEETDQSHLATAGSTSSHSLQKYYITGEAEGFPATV
# Assay: qHTS assay for small molecule antagonists of estrogen receptor alpha signaling (AID 588513; active means well fitted curve in the direction sought with a large enough effect in the signal ratio, with a control signal flat, not every such curve was filed as active; inconclusive means small, poorly fitted or top-dose-only effect, or effect the other way, or a change in a side signal; inactive means no such curve, though single readings can be large or run the other way; the % refers to the signal ratio; further: potency means the concentration at half of the fitted maximal effect)
# Conditions: ER-alpha-UAS-bla HEK293, beta-lactamase ratio, antagonist mode; series mostly up to 76.9 µM
# Method in brief: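 Cells were plated at 5000/well and incubated 4 h at 37 C. Compounds were added as 1:2 dilution series, duplicates. 17-beta-estradiol (0.5nM final) was added for 18 h before CCF4 detection.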
row,Structure (SMILES),Potency
1,C=CCN=C=S,inactive
2,[Cl-].[Cl-].[Hg+2],2.51 µM [inconclusive] (active)
3,O=C1C2CC=CCC2C(=O)N1SC(Cl)(Cl)Cl (stereo not given),12.6 µM [inconclusive] (active) and 10 µM [inconclusive] (active) and inactive
4,O=[N+]([O-])c1ccc(F)c([N+](=O)[O-])c1,inactive
5,CCOP(=O)(OCC)O/C(=C/Cl)c1ccc(Cl)cc1Cl,inactive
6,CCOC(=O)c1ccccc1C(=O)OCC,inactive
7,C[C@H]1CC[C@@H]2[C@@H](C)[C@H]3[C@H](C[C@H]4[C@@H]5CC=C6CC(O[C@@H]7O[C@H](CO)[C@H](O)[C@H](O[C@@H]8O[C@H](CO)[C@@H](O)[C@H](O)[C@H]8O)[C@H]7O[C@H]7O[C@@H](C)[C@H](O)[C@@H](O)[C@H]7O)CC[C@]6(C)[C@H]5CC[C@]34C)N2C1 (stereo not given in full),22.4 µM [inconclusive] (active)

# Target: Estrogen receptor (Homo sapiens) (UniProt P03372)
# Assay: qHTS assay for small molecule agonists of estrogen receptor alpha signaling (AID 588514; calls by dose curve; further: nearly all actives have a fitted effect of over 70% in size)
# Conditions: ER-alpha-UAS-bla HEK293, beta-lactamase ratio, 18 h; series mostly up to 76.8 µM
# Method in brief: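 EC50 and efficacy came from Hill fits of beta-lactamase reporter signal (CCF4 dye, 2 h at room temperature) scaled between DMSO and 20 nM 17-beta-estradiol. Agonist mode: HEK293 ER-alpha-UAS-bla cells in charcoal/dextran-stripped serum medium, 18 h compound exposure at 37 C.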
row,Structure (SMILES),Potency
1,C=CCN=C=S,inactive
2,O=C(O)c1cc[c]([Hg][Cl])cc1,inactive
3,[Cl-].[Cl-].[Hg+2],inactive
4,O=[N+]([O-])c1ccc(F)c([N+](=O)[O-])c1,inactive
5,CCOP(=O)(OCC)O/C(=C/Cl)c1ccc(Cl)cc1Cl,inactive
6,CCOC(=O)c1ccccc1C(=O)OCC,inactive
7,C[C@H]1CC[C@@H]2[C@@H](C)[C@H]3[C@H](C[C@H]4[C@@H]5CC=C6CC(O[C@@H]7O[C@H](CO)[C@H](O)[C@H](O[C@@H]8O[C@H](CO)[C@@H](O)[C@H](O)[C@H]8O)[C@H]7O[C@H]7O[C@@H](C)[C@H](O)[C@@H](O)[C@H]7O)CC[C@]6(C)[C@H]5CC[C@]34C)N2C1 (stereo not given in full),inactive

# Target: Bile acid receptor (Homo sapiens) (UniProt Q96RI1)
# Sequence (Q96RI1 whole entry, looked up): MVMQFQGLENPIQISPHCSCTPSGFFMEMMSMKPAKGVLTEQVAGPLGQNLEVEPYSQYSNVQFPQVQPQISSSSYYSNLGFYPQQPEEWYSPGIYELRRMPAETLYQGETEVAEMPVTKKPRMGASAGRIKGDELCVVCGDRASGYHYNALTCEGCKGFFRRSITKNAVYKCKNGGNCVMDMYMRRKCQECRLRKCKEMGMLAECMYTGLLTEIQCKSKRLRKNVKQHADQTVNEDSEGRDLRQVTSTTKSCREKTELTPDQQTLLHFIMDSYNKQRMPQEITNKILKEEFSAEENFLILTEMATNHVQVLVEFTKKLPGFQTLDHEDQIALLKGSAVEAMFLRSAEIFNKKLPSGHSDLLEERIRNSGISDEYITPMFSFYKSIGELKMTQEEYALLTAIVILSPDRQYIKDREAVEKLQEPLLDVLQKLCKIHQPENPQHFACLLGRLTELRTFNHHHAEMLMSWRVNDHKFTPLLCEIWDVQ
# Assay: qHTS assay for small molecule antagonists of farnesoid X receptor signaling (AID 588526; calls by dose curve; further: potency means the concentration at half of the fitted maximal effect)
# Conditions: HEK293T FXR-UAS-bla, beta-lactamase ratio, antagonist mode; series mostly up to 76.7 µM
# Method in brief: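 Antagonist mode: titrated compounds tested against chenodeoxycholic acid stimulation (normalized to 50 uM CDCA and DMSO) in GeneBLAzer HEK293T cells for 16 h. Beta-lactamase read by CCF4 fluorescence; IC50 from Hill fits.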
row,Structure (SMILES),Potency
1,C[CH2][Hg][S]c1ccccc1C(=O)O,8.91 µM (active)
2,O=C(O)c1cc[c]([Hg][Cl])cc1,inactive
3,COC1=CC(=O)O[C@@H](/C=C/c2ccccc2)C1,inactive
4,CCCSP(=O)(OCC)SCCC,inactive

# Target: Glucocorticoid receptor (Homo sapiens) (UniProt P04150)
# Sequence (P04150 whole entry, looked up): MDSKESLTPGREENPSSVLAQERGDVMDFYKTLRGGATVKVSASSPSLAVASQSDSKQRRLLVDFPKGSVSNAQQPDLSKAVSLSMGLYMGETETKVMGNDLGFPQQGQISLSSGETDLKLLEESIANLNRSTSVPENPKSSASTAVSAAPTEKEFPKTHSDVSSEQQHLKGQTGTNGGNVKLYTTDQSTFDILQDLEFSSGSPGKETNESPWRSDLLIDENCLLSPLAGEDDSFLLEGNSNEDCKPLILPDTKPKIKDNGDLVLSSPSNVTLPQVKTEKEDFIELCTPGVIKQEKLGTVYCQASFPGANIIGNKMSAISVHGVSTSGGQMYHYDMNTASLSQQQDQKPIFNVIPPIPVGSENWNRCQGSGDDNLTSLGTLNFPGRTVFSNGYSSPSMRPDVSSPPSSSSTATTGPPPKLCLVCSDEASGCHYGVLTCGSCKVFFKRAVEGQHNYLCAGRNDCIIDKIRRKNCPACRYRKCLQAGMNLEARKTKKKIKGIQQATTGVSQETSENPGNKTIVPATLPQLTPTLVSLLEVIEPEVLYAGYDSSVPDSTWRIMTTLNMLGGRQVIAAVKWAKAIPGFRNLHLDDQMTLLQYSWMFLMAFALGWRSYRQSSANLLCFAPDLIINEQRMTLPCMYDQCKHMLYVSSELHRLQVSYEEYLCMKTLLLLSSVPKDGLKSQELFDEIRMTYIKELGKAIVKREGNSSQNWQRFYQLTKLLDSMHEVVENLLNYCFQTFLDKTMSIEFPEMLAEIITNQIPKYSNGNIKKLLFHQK
# Assay: qHTS assay for small molecule agonists of glucocorticoid receptor signaling (AID 588532; active means well fitted curve in the direction sought with a large enough effect in the signal ratio, with a control signal flat; inconclusive means small, poorly fitted or top-dose-only effect, or a change in a side signal; inactive means no such curve, though single readings can be large or run the other way; the % refers to the signal ratio)
# Conditions: HeLa MMTV-bla, beta-lactamase ratio, agonist, 18 h; stronger effect = higher value; percent of dexamethasone control, DMSO zero
# Method in brief: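 MMTV-bla HeLa beta-lactamase reporter cells in 1% charcoal/dextran FBS medium, compounds up to 92 uM for 18 h at 37 C, CCF4 readout; normalized to 0.1 uM dexamethasone (100%), EC50 and efficacy from Hill fits.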
row,Structure (SMILES),activation
1,O=C(O)c1cc[c]([Hg][Cl])cc1,5.77% (inactive)
2,COC1=CC(=O)O[C@@H](/C=C/c2ccccc2)C1,-2.27% (inactive)
3,CCOP(=O)(OCC)O/C(=C/Cl)c1ccc(Cl)cc1Cl,-9.9% (inactive) and -3.21% (inactive)
4,CCOC(=O)c1ccccc1C(=O)OCC,-2.44% (inactive) and -3.91% (inactive)
5,C[C@H]1CC[C@@H]2[C@@H](C)[C@H]3[C@H](C[C@H]4[C@@H]5CC=C6CC(O[C@@H]7O[C@H](CO)[C@H](O)[C@H](O[C@@H]8O[C@H](CO)[C@@H](O)[C@H](O)[C@H]8O)[C@H]7O[C@H]7O[C@@H](C)[C@H](O)[C@@H](O)[C@H]7O)CC[C@]6(C)[C@H]5CC[C@]34C)N2C1 (stereo not given in full),-7.38% (inactive)
